# Screening data from PubChem.
# TbPYK inhibitor: inhibitors of Trypanosoma brucei pyruvate kinase | Potency, µM (top dose mostly 76.8 µM), for the others: at the highest dose activity, negative = inhibition, most hits filed as inhibitors | Q57TT1 | TbPYK enzyme, Kinase-Glo Plus ATP luminescence, 45 min | hit rate 0.12% among 410,000; also: nearly all actives have a fitted effect of over 50% in size
#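 In this concentration-response screen, enzyme-free wells defined baseline while DMSO plates tracked drift. Each reaction combined TbPYK, substrate, compound and 130 uM ADP for 45 min at room temperature. Kinase-Glo Plus luminescence gave the signal.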
# RE007 growth inh: less growth of the S. pombe RE007 Vpr strain; S. pombe RE007 Vpr strain, BacTiter-Glo ATP luminescence, 24 h; Potency, µM (series often up to 92.2 µM), without a hit: at the highest dose activity change, negative = less growth, usual class: inhibitors; hit rate 0.21% among 360,000; active = well fitted falling curve with a large enough effect; inconclusive = small, poorly fitted or top-dose-only effect; inactive = no such curve, though single readings can be large or run the other way; also: nearly all actives have a fitted effect of over 50% in size
#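 Fission yeast RE007 carrying one integrated HIV-1 vpr copy, seeded at OD 0.01 in PMG+AL medium with 23 nL pinned compound. Grown 24 h at 30 degrees; viability read by BacTiter-Glo luminescence after 5 min.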
# LmPK inhibitor: inhibitors of Leishmania mexicana pyruvate kinase; Q27686; purified LmPK, Kinase-Glo ATP luminescence, 1 h; Potency, µM (series often up to 57.5 µM), for inactives: at the highest dose activity change, negative = inhibition, hits mostly inhibitors; hit rate 0.37% among 290,000; AID 1721
#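 Purified LmPK (0.1 nM) with 0.5 mM PEP and 0.1 mM ADP in imidazole buffer pH 7.2 with MgCl2/KCl, 1 h at room temperature. ATP formed was read by luciferase luminescence and normalized to no-enzyme and uninhibited controls.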
# FBPA Giardia inh: inhibitors of Giardia lamblia fructose-1,6-bisphosphate aldolase; Potency, µM (doses to about 59.6 µM), for inactives: top-dose activity, negative = inhibition, usual class: inhibitors; hit rate 0.71% among 290,000; purified Giardia FBPA; A8B2U2; also: nearly all actives have a fitted effect of over 55% in size
# Target sequence (A8B2U2 whole entry, looked up): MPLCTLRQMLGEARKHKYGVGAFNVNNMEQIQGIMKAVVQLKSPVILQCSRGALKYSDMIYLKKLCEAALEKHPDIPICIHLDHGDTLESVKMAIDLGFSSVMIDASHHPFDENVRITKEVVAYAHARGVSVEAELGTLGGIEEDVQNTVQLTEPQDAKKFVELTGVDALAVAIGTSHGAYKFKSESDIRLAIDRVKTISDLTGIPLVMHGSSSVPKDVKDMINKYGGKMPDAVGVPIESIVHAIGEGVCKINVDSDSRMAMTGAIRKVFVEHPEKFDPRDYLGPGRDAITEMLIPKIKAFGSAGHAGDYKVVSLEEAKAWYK
#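 Giardia FBPA (40 nM reagent) was preincubated 10 min at RT with compound (up to 57.5 uM final), then substrate plus GAPDH/TPI/NAD/arsenate coupling system with diaphorase/resazurin was added; resorufin fluorescence (525/598 nm) was read after 20 min.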
# Sm TGR block: inhibitors of Schistosoma mansoni thioredoxin glutathione reductase. Q962Y6. purified TGR, DTNB reduction, TNB absorbance 405 nm. Potency, µM (highest dose often 114 µM), without a hit: at the top dose activity change, negative = inhibition, most hits filed as inhibitors. hit rate 3% among 360,000. AID 485364; also: nearly all actives have a fitted effect of over 60% in size
#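 First, TGR (20 nM dispensed) and NADPH were mixed with compound. Second, a 15 min room-temperature incubation followed. Third, further NADPH and then DTNB were added to start the reaction. Finally, TNB absorbance was monitored kinetically.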
# The depositor's hits bear a star; ? = inconclusive; . = not tested or not shown; [ ] = dose if it differs, or a comment. Most compounds without a hit are left out; they make up all but 3.3% or so of the library. Unless noted, calls follow the shape of the dose curve; as a rule, active = well fitted curve in the direction sought with a large enough effect; inconclusive = small, poorly fitted or top-dose-only effect, or another doubt; inactive = no such curve, though single readings can be large; an effect the other way counts as inactive or inconclusive. % is scaled to controls: 0 for no effect and ±100 for the full control effect; potency is read from the fitted curve at half-maximal effect.
SMILES,TbPYK inhibitor,RE007 growth inh,LmPK inhibitor,FBPA Giardia inh,Sm TGR block
CCc1ccc(C(=O)c2cn(CC(=O)Nc3cc(OC)ccc3OC)c3nc(C)ccc3c2=O)cc1,4%,.,.,.,-1%
CC(CN1CCCC1)OC(=O)c1ccc(F)cc1 (stereo unspecified),1%,-4%,0%,?,4%
Cc1ccccc1-n1c(-c2csc3ccccc23)n[nH]c1=S,?,1%,14µM*,7%,0%
O=C(CSc1nccc(-c2cccs2)n1)Nc1cccc(Cl)c1,-6%,13%,6%,-5%,0%
C/C=C/C(=O)Nc1cccc(C2=NOC3(C2)C[C@@H](C(N)=O)N(C(=O)c2cc([N+](=O)[O-])cc([N+](=O)[O-])c2)C3)c1 (stereo partly specified),0%,-24%,6%,-12%,0%
CCOc1ccc(C(=O)NN2C(=O)C3C4C=CC(O4)C3C2=O)cc1 (stereo unspecified),3%,-4%,-2%,4%,22µM*
COc1ccccc1OCC(=O)O,7%,-4%,1%,5%,5%
CC(C)CNC(=S)NC(=O)c1ccc(F)cc1,-8%,-29%,-7%,2%,32µM*
O=C(Nc1cccc(O)c1)c1cnn2cccnc12,-4%,10%,-7%,3%,6%
O=C(Nc1ccccc1F)c1cc(-c2ccco2)nc2ccccc12,-5%,-22%,.,.,.
Cc1cc(C(=O)CSc2nnc(-c3ccco3)o2)c(C)n1-c1ccc2c(c1)OCCO2,-14%,4%,12%,-29%,7%[11.4 µM]
Cc1cc(/C=C2\C(=O)NC(=O)N(c3ccccc3F)C2=O)c(C)n1-c1cc(C(=O)O)cc(C(=O)O)c1,-18%,.,-6%,-8%,8.9µM*
O=[N+]([O-])c1cc(S(=O)(=O)NCCN2CCOCC2)ccc1Sc1nnnn1-c1ccccc1,-2%,-9%,8%,-20%,18µM*
CCOC(=O)c1[nH]c(Cc2[nH]c(C(=O)OCC)c(C)c2CCC(=O)OC)c(CCC(=O)OC)c1C,6%,-7%,-2%,-13%,7.9µM*
COC(=O)COc1ccc(/C=C2\C(=O)NC(=S)N(c3ccc(C)cc3)C2=O)cc1OC,?,10%,14%,-6%,13µM*
CCN(CC)c1ccc(/C=N/Nc2ccccc2)c(O)c1,2%,-8%,-1%,?,10µM*
COc1cc2ccccc2cc1C(=O)N(CCN(C)C)c1nc2ccc(C)cc2s1,2%,6%,5%,-21%,3%
Cc1ccc(N2C(=O)c3ccccc3C2C(=O)c2ccc(O)cc2O)cc1 (stereo unspecified),-6%,1%,6%,1%,?
O=C(O)/C=C/C(=O)NCC1CCC(CNC(=O)/C=C/C(=O)O)CC1 (stereo unspecified),9%,-2%,-2%,-9%,?
CC(=O)c1c(C(=O)O)[nH]c(C(=O)O)c1C,-5%,4%,-4%,-11%,10µM*
COc1ccccc1NC(=O)Cn1c(=O)n(-c2ccccc2Cl)c(=O)c2sc3ccccc3c21,0%,.,.,.,-1%
CCOc1ccc(N2C(=O)/C(=C/c3ccco3)N(C)C2=S)cc1,-22%,3%,1%,-10%,50µM*
O=C(O)c1cccc(-n2sc3ccccc3c2=O)c1,?,1%,.,.,?
COc1ccc(C2C(C#N)=C(N)OC3=C2C(=O)CC(C)(C)C3)cc1 (stereo unspecified),4%,2%,3%,-4%,-34%
CC(=O)N(C1=C(Cl)C(=O)c2ccccc2C1=O)C1CCCCC1,0.89µM*,6.3µM*,2.8µM*,1.6µM*,0.11µM*
SMILES,TbPYK inhibitor,RE007 growth inh,LmPK inhibitor,FBPA Giardia inh,Sm TGR block
Nc1nc(Sc2ccc([N+](=O)[O-])cc2[N+](=O)[O-])n[nH]1,-3%,5%,0%,0%,32µM*
S=c1[nH]nc(COc2ccc(Cl)cc2)n1-c1ccccc1,8.9µM*,6%,?,16%,-17%
CC(=O)c1ccc(N2CCN(C(=O)CCC(=O)c3cccs3)CC2)cc1,-16%,-4%,-11%,1%,3%
Cc1ccc(NC(=O)CN(C)C(=O)c2cc(-c3ccco3)nc3ccccc23)cc1,?,-17%,.,.,6.3µM*
CCc1ccc(NC(=O)C(=O)N/N=C(\C)CC(=O)Nc2ccc(OC)cc2)cc1,2%,7%,1%,3%,45µM*
Cc1cc(SCC(=O)c2ccc(O)c(O)c2)nc2ccccc12,-6%,5%,5%,-21%,2.8µM*
c1ccc(N2CC3CCc4ccccc4C3=N2)cc1 (stereo unspecified),0%,-4%,-7%,-11%,45µM*
CCOC(=O)C1=C(C)N(c2ccc(OCC)cc2)C(=O)/C1=C\c1ccco1,3%,12%,10%,-8%,18µM*
COc1ccc(-c2noc(CSc3nc4ccccc4[nH]3)n2)cc1OC,-1%,.,.,.,0%
CCc1ccc(NC(=O)C/C(C)=N/NC(=O)OCc2ccc(OC)cc2)cc1,-4%,4%,0%,6%,-10%
O=C(OCc1ccc2c(c1)OCO2)c1cccc(S(=O)(=O)N2CCCCC2)c1,2%,7%,-3%,4%,-8%
CSC1=C(C#N)C(=O)NC(c2ccc(Cl)cc2)S1 (stereo unspecified),2%,8%,-1%,-4%,10µM*
N#Cc1cccc(NC(=O)N2CCCC3(CCN(C(=O)Oc4ccccc4)CC3)C2)c1,5%,.,.,-3%,.
Fc1ccc(Br)cc1C1C=C(c2ccc(Br)s2)Nc2ncnn21 (stereo unspecified),1%,-16%,-1%,13%,1.3µM*
COCCCn1cc(CN2CC(N3CCCC3)CS2(=O)=O)nn1 (stereo unspecified),-12%,6%,.,.,.
CCC(c1nnnn1Cc1ccco1)N(CCN1CCOCC1)Cc1cc2cc(C)ccc2[nH]c1=O (stereo unspecified),-10%,3%,4%,?,45µM*
CC1(c2nnc(-c3ccc(Cl)cc3)o2)CC(c2ccc([N+](=O)[O-])cc2)=NO1 (stereo unspecified),10%,-18%,0%,-6%,-10%
Cc1csc2nc(CCNS(=O)(=O)c3ccc4c(c3)OCCO4)cn12,-4%,-1%,4%,-5%,0%
CC(C)(C)CN1CCNC(=O)C1CC(=O)NCCc1cnn(-c2ccccc2)c1 (stereo unspecified),-1%,2%,3%,10%,?
Cc1ccc2nsnc2c1N,7%,-7%,-2%,-6%,-15%
CCC(C)(C)n1nnnc1CN1CCc2ccccc21,-1%,3%,-1%,-8%,7.1µM*
Cc1ccc(S(=O)(=O)/N=C2/NC(=O)/C(=C\c3ccco3)S2)cc1,0%,15%,13%,18%,?
COc1cccc(OC)c1-c1nn2c(-c3cc(-c4ccccc4)n[nH]3)nnc2s1,-2%,7%,-11%,3%,13µM*
CC1CCCCN1CC(=O)c1ccc2cc[nH]c2c1 (stereo unspecified),-9%,1%,1%,-17%,8.9µM*
